The results in this text go back to PubChem BioAssay (Tox21).

Results filed as inconclusive are left out. A call without a number means that no potency is given here. More than one record can exist for a structure, and the calls need not agree. Activity calls are given as the source filed them. Calls come from the whole dose curve; as a rule, active = well fitted curve in the direction sought with a large enough effect in the repeat runs; inconclusive = weak or mixed curves; inactive = no such curve, though single readings can be large; an effect the other way counts as inactive or inconclusive.
Note: nearly all actives have a fitted effect of over 50% in size.
Potency is the fitted concentration of half-maximal effect.

The first assay in a line: qHTS RealTime-Glo MT Cell Viability Assay in HepG2 cells - 16 hour (AID 1224885). Particulars: RealTime-Glo luminescence; series mostly up to 76.8 µM. An outline of the steps: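 Luminescence read-out: viable HepG2 cells reduce a prosubstrate to a NanoLuc substrate, giving a signal proportional to live cell number. Reads taken at 0, 8, 16, 24, 32 and 40 h of compound exposure at 37 C.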
A general note: Quantitative high-throughput screening tests each substance at several concentrations.
Turning to `NC(=O)NS(=O)(=O)c1ccc(N)cc1`, the Potency result was “inactive”.
Still for that read-out and setting: under `O=C(N/N=C/c1ccccc1O)c1ccncc1` stands “inactive”; under `O=C(Nc1cccc([N+](=O)[O-])c1)c1cc2ccccc2cc1O`, “inactive”.
As for `C/C(=C(/OCCOc1ccc(Cl)cc1)c1ccc(Cl)cc1Cl)n1ccnc1`, the Potency entry was “inactive”.
As for `Cn1cc(C(=O)[C@@H]2CCc3nc[nH]c3C2)c2ccccc21`, the Potency entry was “inactive”.
In the case of `CC1=C(C(=O)OC(C)C)C(c2cccc([N+](=O)[O-])c2)C(C(=O)OC2CN(C(c3ccccc3)c3ccccc3)C2)=C(N)N1` (stereo not drawn), the Potency was 21.3 µM (active).
On the same count and under the same terms, to `Cc1cccc(S(=O)(=O)O)c1C` belongs “inactive”; to `CCCC1O[C@@H]2C[C@H]3[C@@H]4CCC5=CC(=O)C=C[C@]5(C)[C@H]4[C@@H](O)C[C@]3(C)[C@]2(C(=O)CO)O1` (stereo partly drawn), “inactive”.
On the same count and under the same terms, under `Nc1ccccc1O` stands “inactive”; under `O=C(NOCC1CC1)c1ccc(F)c(F)c1Nc1ccc(I)cc1Cl`, “inactive”.
Take `Cc1cc(C2CCCCC2)n(O)c(=O)c1`: the Potency entry is “inactive”.
Same read-out and setting: to `O=C(O)c1c(Cl)cccc1Cl` belongs “inactive”; to `CN(C/C=C/C#CC(C)(C)C)Cc1cccc2ccccc12`, “inactive”.
Same read-out and setting: under `Clc1ccc2n[nH]nc2c1` stands “inactive”.
The same measure, in the same setting: to `CCN(C(=O)N(CC)c1ccccc1)c1ccccc1` belongs “inactive”; to `Cc1ccc(-n2nc(C(C)(C)C)cc2NC(=O)Nc2ccc(OCCN3CCOCC3)c3ccccc23)cc1`, “inactive”; to `CCOC(=O)/C=C(C)/C=C/C=C(C)/C=C/c1c(C)cc(OC)c(C)c1C`, “inactive”.
For the compound `CC(C)(C)C(=O)OCOC(=O)[C@@H]1N2C(=O)[C@@H](NC(=O)[C@H](N)c3ccccc3)[C@H]2SC1(C)C`, the Potency entry was “inactive”.
As for `CCOC(=O)O[C@H](C)OC(=O)c1ccc2c(c1)cc(C(=O)NC1CCN(C(C)C)CC1)n2Cc1cc(-c2ccc(Cl)s2)on1`, the Potency was 12.9 µM (active).

The nature of the next assay: qHTS RealTime-Glo MT Cell Viability Assay in HEK293 cells - 24 hour (AID 1224886). For activity change, negative = cytotoxicity: top concentration of the series differs between compounds. Conditions: RealTime-Glo luminescence; series mostly up to 76.8 µM. Summed up:
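Nonlytic real-time viability readout: viable cells convert prosubstrate to NanoLuc substrate, giving luminescence proportional to live cell number. HEK293, 600 cells/well, compound added after 5 h, continuous culture at 37 C.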
For `C[C@@H]1C[C@H]2[C@@H]3CCC4=CC(=O)C=C[C@]4(C)[C@@]3(Cl)[C@@H](O)C[C@]2(C)[C@@]1(OC(=O)c1ccco1)C(=O)CCl`, the Potency entry is “inactive”.
For `CN(C)c1ccc(C2(c3ccc(N(C)C)cc3)OC(=O)c3cc(N(C)C)ccc32)cc1`, the Potency entry is “inactive”.
Same read-out and setting: under `Clc1ccc(C(Cn2ccnc2)OCc2ccc(Sc3ccccc3)cc2)c(Cl)c1` (stereo not drawn) stands “inactive”.
Still for that read-out and setting: to `NNc1nc(-c2ccc([N+](=O)[O-])cc2)cs1` belongs 24.5 µM (active); to `CCCCCOC(=O)CCCC`, “inactive”.
Same read-out and setting: under `CCC(N)(CO)CO` stands “inactive”; under `C=CC(=O)OCC(CO)(COC(=O)C=C)COC(=O)C=C`, 4.91 µM (active).
In the case of `Cc1ccc2oc(CN(Cc3ccccc3)C(=O)Nc3c(F)cc(F)cc3F)c(-c3ccc(Cl)cc3)c2c1`, the Potency result was “inactive”.
As to `CC(=O)OCC(C)OC(C)=O` (stereo not drawn), the Potency result is “inactive”.
Still for that read-out and setting: to `C1CCCC1` belongs “inactive”; to `Nc1ccc2cc(S(=O)(=O)O)cc(O)c2c1N=Nc1ccccc1C(F)(F)F`, “inactive”.
Same read-out and setting: to `CSc1cnc(C)cn1` belongs “inactive”; to `CCN1/C(=C/C=C/c2sc3ccccc3[n+]2CC)Sc2ccccc21`, 1.17 µM (active); to `CSc1ccc(/C=C2/C(C)=C(CC(=O)O)c3cc(F)ccc32)cc1`, “inactive”.
The same measure, in the same setting: to `CCN(CCC#N)c1ccc(N=Nc2c(Cl)cc([N+](=O)[O-])cc2Cl)cc1` belongs “inactive”; to `Cc1onc(-c2c(Cl)cccc2Cl)c1C(=O)N[C@@H]1C(=O)N2[C@@H]1SC(C)(C)[C@@H]2C(=O)O`, “inactive”; to `CCN(Cc1cccnc1)C(=O)c1cccc(Cl)c1[C@]1(C)C(=O)N(Cc2ccc(OC)cc2OC)c2ccc(Cl)cc21`, 20.4 µM (active).

The nature of a further assay: qHTS RealTime-Glo MT Cell Viability Assay in HEK293 cells - 8 hour (AID 1224887). For activity change, negative = cytotoxicity: top concentration of the series differs between compounds. Conditions: RealTime-Glo luminescence; series mostly up to 76.8 µM. An outline of the steps: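 HEK293 + NanoLuc + prosubstrate, 600 cells/well; 5 h, 37 C/5% CO2; compound 23 nL in DMSO by pintool; 37 C; luminescence read at 0, 8, 16, 24, 32 and 40 h time points.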
Turning to `C[C@@H]1C[C@H]2[C@@H]3CCC4=CC(=O)C=C[C@]4(C)[C@@]3(Cl)[C@@H](O)C[C@]2(C)[C@@]1(OC(=O)c1ccco1)C(=O)CCl`, the Potency result is “inactive”.
Still for that read-out and setting: to `CN(C)c1ccc(C2(c3ccc(N(C)C)cc3)OC(=O)c3cc(N(C)C)ccc32)cc1` belongs “inactive”; to `Clc1ccc(C(Cn2ccnc2)OCc2ccc(Sc3ccccc3)cc2)c(Cl)c1` (stereo not drawn), “inactive”; to `NNc1nc(-c2ccc([N+](=O)[O-])cc2)cs1`, “inactive”.
Still for that read-out and setting: to `CCCCCOC(=O)CCCC` belongs “inactive”; to `CCC(N)(CO)CO`, “inactive”; to `C=CC(=O)OCC(CO)(COC(=O)C=C)COC(=O)C=C`, 6.19 µM (active) and inactive.
As to `Cc1ccc2oc(CN(Cc3ccccc3)C(=O)Nc3c(F)cc(F)cc3F)c(-c3ccc(Cl)cc3)c2c1`, the Potency entry was “inactive”.
As to `CC(=O)OCC(C)OC(C)=O` (stereo not drawn), the Potency result is “inactive”.
For `C1CCCC1`, the Potency result is “inactive”.
On the same count and under the same terms, under `Nc1ccc2cc(S(=O)(=O)O)cc(O)c2c1N=Nc1ccccc1C(F)(F)F` stands “inactive”; under `CSc1cnc(C)cn1`, “inactive”.
In the case of `CCN1/C(=C/C=C/c2sc3ccccc3[n+]2CC)Sc2ccccc21`, the activity change, negative = cytotoxicity was -21.6% [at 15.8 µM] (inactive).
Regarding `CSc1ccc(/C=C2/C(C)=C(CC(=O)O)c3cc(F)ccc32)cc1`, the Potency entry is “inactive”.
On the same count and under the same terms, to `CCN(CCC#N)c1ccc(N=Nc2c(Cl)cc([N+](=O)[O-])cc2Cl)cc1` belongs “inactive”.
On the same count and under the same terms, to `Cc1onc(-c2c(Cl)cccc2Cl)c1C(=O)N[C@@H]1C(=O)N2[C@@H]1SC(C)(C)[C@@H]2C(=O)O` belongs “inactive”; to `CCN(Cc1cccnc1)C(=O)c1cccc(Cl)c1[C@]1(C)C(=O)N(Cc2ccc(OC)cc2OC)c2ccc(Cl)cc21`, 20.4 µM (active).
